In the library only some 8.2% were active in any assay of this set; here they are far more common.
KB-3-1 tox: kills parental KB-3-1 adenocarcinoma cells | Potency, µM (titrated, usually from 46.1 µM), hits mostly cytotoxic | KB-3-1 viability, CellTiter-Glo ATP luminescence, 72 h | hit rate 1.4% among 400,000 | AID 1347075; also: % is scaled to controls: 0 for no effect and ±100 for the full control effect; nearly all actives have a fitted effect of over 60% in size
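KB-3-1 cells, DMEM (no phenol red) + 10% FBS; compound by pin transfer, 72 h, 37 °C. Readout: CellTiter-Glo luminescence after 10 min. Data normalized, curve-fitted.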
KB-V1 cytotox: KB-V1 MDR subline cytotoxicity; hit rate 3.4% among 400,000; KB-V1 MDR cells viability, CellTiter-Glo, 72 h; Potency, µM (doses to about 46.1 µM), most hits filed as cytotoxic; also: % is scaled to controls: 0 for no effect and ±100 for the full control effect; nearly all actives have a fitted effect of over 60% in size
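KB-V1 cells (P-gp-expressing MDR subline of KB-3-1) in phenol-red-free DMEM with 10% FBS were exposed to library compounds over a concentration series for 72 h at 37 degrees C. Viability read by CellTiter-Glo luminescence; concentration-effect curves fitted after normalization.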
ELG1 DNA repair: blocks ELG1-dependent DNA repair in HEK293T cells. HEK293T ELG1-luciferase reporter, luminescence, 16 h; DNA damage induced by 5-fluorouridine. Potency, µM (titrated, usually from 46.1 µM), for inactives: top-dose activity change, negative = inhibition, most hits filed as inhibitors. AID 504467. hit rate 2.3% among 330,000; also: % is scaled to controls: 0 for no effect and ±100 for the full control effect; nearly all actives have a fitted effect of over 55% in size
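Overnight (16 hr) co-exposure of 2,000 cells/well to 5-fluorouridine and compound at 37 °C preceded detection. Luciferase was quantified via ONE-Glo luminescence; loss of signal denotes inhibition.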
MCF10A rerep: inducers of DNA re-replication in MCF 10A breast cells; MCF 10A DNA re-replication, Hoechst nuclear intensity, 48 h; Potency, µM (top dose mostly 46.1 µM), for the others: top-dose activity, positive = re-replication, actives largely listed as activators; hit rate 2.9% among 350,000; also: % of control where 0% means no effect; nearly all actives have a fitted effect of over 50% in size
SW480 rereplic: inducers of DNA re-replication in SW480 colon cancer cells. AID 624297. Potency, µM (series often up to 46.1 µM), inactives show at the top dose re-replication activation, most hits filed as activators. hit rate 1.8% among 340,000. SW480 DNA re-replication, Hoechst DNA content imaging, 48 h; also: % of control where 0% means no effect; nearly all actives have a fitted effect of over 55% in size
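Treated cells incubate 48 hr (37 C, 5% CO2), are stained 40 min with Hoechst, and nuclear fluorescence is enumerated; a rise in nuclei with high DNA signal marks re-replication.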
* marks the source's active call; other numbers are inactive results; i = inactive; ? = inconclusive; . = no result shown. Calls follow the shape of the dose curve; as a rule, active = well fitted curve in the direction sought with a large enough effect; inconclusive = small, poorly fitted or top-dose-only effect, or another doubt; inactive = no such curve, though single readings can be large; an effect the other way counts as inactive or inconclusive. Potency is read from the fitted curve at half-maximal effect.

SMILES | KB-3-1 tox | KB-V1 cytotox | ELG1 DNA repair | MCF10A rerep | SW480 rereplic
CCN(c1ccccc1)S(=O)(=O)c1cccc(C(=O)NCc2ccncc2)c1 | i | i | -9.6% | 11.7% | -23.0%
CCOC(=O)N1CCN(C(=O)c2ccc3c(c2)N=C(CC)c2cc(C)ccc2S3)CC1 | i | i | ? | 0.4% | -16.2%
N#CC(c1ccccc1)C1CCN(Cc2ccccc2)CC1 (centres undefined) | i | 20.6µM* | -4.8% | 12.7% | -1.0%
CCN(CC)S(=O)(=O)c1ccc(Cl)c(C(=O)NCC2CCCO2)c1 (centres undefined) | i | i | -0.8% | -2.3% | -8.3%
CC1=C(C(=O)OCc2ccccc2)C(c2cccc([N+](=O)[O-])c2)NC(=O)N1 (centres undefined) | i | i | -23.0% | 2.4% | -10.2%
Cc1ccc(Cc2c(-c3cccc(Cl)c3)nc3c4ccccc4ccn23)cc1 | i | i | . | . | .
Cc1ccc2c(c1)[C@H]1[C@H](CO2)[C@H](c2ccccc2)[C@]2(C)C(=O)Nc3ccc(Cl)cc3C(=O)N12 | ? | ? | ? | ? | 14.6µM*
CC(=O)N[C@@H](Cc1c[nH]c2ccccc12)C(=O)OCC(=O)Nc1ccc2c(c1)OCO2 | i | i | . | 91.1% | 2.9%
CC1(C)C(=O)N(CC(=O)Nc2ccc(Br)cc2F)c2ccccc21 | i | i | . | . | .
CCOC(=O)N1CCN(c2c(NCc3cccs3)c(=O)c2=O)CC1 | 6.51µM* | i | -1.0% | 18.4µM* | ?
CCCn1nc(NC(=O)c2cccs2)c2cc3ccccc3nc21 | i | ? | ? | 5.8µM* | 14.6µM*
CC(C)C(=O)N1CCN(c2ccc(NC(=O)c3cccs3)cc2Cl)CC1 | i | i | 11.6µM* | 3.7% | -27.3%
Cc1ccc(NC(=O)c2cc(=O)c3ccccc3o2)c(C)c1 | i | ? | ? | -5.9% | -4.6%
O=[N+]([O-])c1ccc(Nc2c3ccccc3nc3ccccc23)cc1 | i | i | ? | 5.5% | 2.6%
CCCOc1cccc(C2C(C(=O)c3ccc(C)o3)=C(O)C(=O)N2c2nc(C)c(C(C)=O)s2)c1 (centres undefined) | i | ? | 13.5% | 23.1µM* | ?
O=C(Nc1ccccc1O)c1cc(S(=O)(=O)N2CCOCC2)ccc1Cl | ? | ? | -1.0% | -0.7% | -4.7%
Cc1cccc(-c2noc(-c3ccc(N4CCCC4)c([N+](=O)[O-])c3)n2)c1 | i | i | . | . | .
CCN(CC)c1ccc(/C=N/NC(=O)c2c(Cl)cnn2C)c(O)c1 | i | ? | ? | 11.6µM* | ?
COc1ccc(CNC(=O)COc2ccc(F)cc2)cc1 | i | ? | 7.7% | -2.7% | -6.9%
Cc1nn(-c2cc(N3CCCCCC3)ccc2[N+](=O)[O-])c(=O)c2ccccc12 | i | 3.66µM* | -4.1% | 11.7% | 10.5%
Cc1cc(N2CCN(C)CC2)nc2ccc(NC(=O)CCC(=O)N3CCN(c4ccc([N+](=O)[O-])cc4)CC3)cc12 | i | i | ? | 18.4µM* | ?
Cc1cc(N2CCN(c3ccc([N+](=O)[O-])c4cccnc34)CC2)c2ccccc2n1 | 16.4µM* | ? | ? | ? | 8.5%
COc1ccc(NS(=O)(=O)c2ccccc2C(=O)O)cc1 | ? | i | . | . | .
COCCCNC(=O)C[C@H]1C[C@H](C(=O)N2CCCCC2)[C@@]2(CCc3ccccc3)c3[nH]c4ccc(Cl)cc4c3CCN2C1=O | i | i | 20.6µM* | -5.2% | 1.6%
CCn1c(COc2ccccc2C)nnc1SCC(=O)N1CCN(c2ccccc2)CC1 | ? | 8.2µM* | ? | -3.7% | 0.6%
SMILES | KB-3-1 tox | KB-V1 cytotox | ELG1 DNA repair | MCF10A rerep | SW480 rereplic
Cc1cccc(N2CCN(C(=O)CN3C(=O)COc4ccc(S(=O)(=O)N5CCC(C)CC5)cc43)CC2)c1C | i | i | . | . | .
CCCCc1nn2c(=O)cc(COC(=O)C3CCCCC3)nc2s1 | i | i | . | . | .
Cc1ccc(S(=O)(=O)NCC(=O)OCC(=O)Nc2ccc3c(c2)OCCO3)cc1 | i | ? | -1.2% | 2.5% | -41.3%
O=C(Nc1ccc(F)cc1)C1CCN(c2ncnc3c2nc2n3CCCCC2)CC1 | i | i | ? | 11.5% | 1.2%
COc1ccc(N(C)S(=O)(=O)c2cccc(C(=O)NC3CCCCCC3)c2)cc1 | i | ? | ? | ? | 25.7%
COc1ccc(CN2CC(=O)N(c3ccc(C)c(C)c3)C2=S)cc1OC | i | ? | 16.4µM* | 11.0% | 5.9%
Cc1cc(Cl)ccc1NC(=S)NCc1ccco1 | i | 20.6µM* | -11.9% | 0.0% | -4.2%

Bioassay records as filed in PubChem.
